An excerpt weighted towards active compounds, which were near 10% of everything screened.
HP1b binding inh: HP1-beta chromodomain-methylated histone interaction inhibition. P83916. AlphaScreen HP1-beta / biotin-H3K9me3 peptide binding. Potency, µM (series often up to 114 µM), for inactives: at the top dose activity change, negative = inhibition, most hits filed as inhibitors. actives 0.56% (n = 390,000); further: potency means the concentration at half of the fitted maximal effect; nearly all actives have a fitted effect of over 70% in size
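HP1-beta protein (50 nM final) preincubated 30 min at room temperature with biotinylated H3(1-18)K9me3 peptide (50 nM) in PBS pH 7.4, 0.01% Tween-20, then compound added for 30 min. AlphaScreen streptavidin donor/nickel chelate acceptor beads (10 ug/mL final), 30 min dark, luminescence read.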
G9a block: inhibitors of human histone lysine methyltransferase G9a; Q96KQ7; G9a H3K9 monomethylation, AlphaScreen, 2 h; Potency, µM (titrated, usually from 102 µM), without a hit: at the highest dose activity, negative = inhibition, hits mostly inhibitors; actives 8.8% (n = 350,000); further: potency means the concentration at half of the fitted maximal effect; on the % scale 0 is the no-effect control and ±100 the full control effect; nearly all actives have a fitted effect of over 75% in size
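Compounds were preincubated with 20 nM G9a for 15 min, after which biotinylated H3K9 peptide (500 nM) and SAM (20 uM) started a 2 h room-temperature reaction. Monomethylated product was quantified by antibody-based AlphaScreen chemiluminescence.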
BAZ2B inh: inhibitors of human BAZ2B bromodomain | AID 504333 | AlphaScreen BAZ2B-H3K14Ac peptide displacement | actives 4.4% (n = 360,000) | Q9UIF8 | Potency, µM (top dose mostly 114 µM), inactives show at the highest dose activity change, negative = inhibition, usual class: inhibitors; further: potency means the concentration at half of the fitted maximal effect; on the % scale 0 is the no-effect control and ±100 the full control effect; nearly all actives have a fitted effect of over 60% in size
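BAZ2B 50 nM plus b-H3(5-23)K14Ac 50 nM, PBS pH 7.4/0.01% Tween-20, 30 min RT; compound added (max 110 uM), 30 min RT; streptavidin donor/Ni-chelate acceptor beads 10 ug/mL final, 20 min dark; AlphaScreen read.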
JMJD2A Tudor inh: blocks the human JMJD2A Tudor domain; AlphaScreen JMJD2A-Tudor / H3K4me3 peptide binding; actives 4.4% (n = 390,000); Potency, µM (highest dose often 114 µM), without a hit: at the top dose activity change, negative = inhibition, hits mostly inhibitors; O75164; further: potency means the concentration at half of the fitted maximal effect; on the % scale 0 is the no-effect control and ±100 the full control effect; nearly all actives have a fitted effect of over 50% in size
Target sequence (O75164 whole entry, looked up, the tested form may be a part): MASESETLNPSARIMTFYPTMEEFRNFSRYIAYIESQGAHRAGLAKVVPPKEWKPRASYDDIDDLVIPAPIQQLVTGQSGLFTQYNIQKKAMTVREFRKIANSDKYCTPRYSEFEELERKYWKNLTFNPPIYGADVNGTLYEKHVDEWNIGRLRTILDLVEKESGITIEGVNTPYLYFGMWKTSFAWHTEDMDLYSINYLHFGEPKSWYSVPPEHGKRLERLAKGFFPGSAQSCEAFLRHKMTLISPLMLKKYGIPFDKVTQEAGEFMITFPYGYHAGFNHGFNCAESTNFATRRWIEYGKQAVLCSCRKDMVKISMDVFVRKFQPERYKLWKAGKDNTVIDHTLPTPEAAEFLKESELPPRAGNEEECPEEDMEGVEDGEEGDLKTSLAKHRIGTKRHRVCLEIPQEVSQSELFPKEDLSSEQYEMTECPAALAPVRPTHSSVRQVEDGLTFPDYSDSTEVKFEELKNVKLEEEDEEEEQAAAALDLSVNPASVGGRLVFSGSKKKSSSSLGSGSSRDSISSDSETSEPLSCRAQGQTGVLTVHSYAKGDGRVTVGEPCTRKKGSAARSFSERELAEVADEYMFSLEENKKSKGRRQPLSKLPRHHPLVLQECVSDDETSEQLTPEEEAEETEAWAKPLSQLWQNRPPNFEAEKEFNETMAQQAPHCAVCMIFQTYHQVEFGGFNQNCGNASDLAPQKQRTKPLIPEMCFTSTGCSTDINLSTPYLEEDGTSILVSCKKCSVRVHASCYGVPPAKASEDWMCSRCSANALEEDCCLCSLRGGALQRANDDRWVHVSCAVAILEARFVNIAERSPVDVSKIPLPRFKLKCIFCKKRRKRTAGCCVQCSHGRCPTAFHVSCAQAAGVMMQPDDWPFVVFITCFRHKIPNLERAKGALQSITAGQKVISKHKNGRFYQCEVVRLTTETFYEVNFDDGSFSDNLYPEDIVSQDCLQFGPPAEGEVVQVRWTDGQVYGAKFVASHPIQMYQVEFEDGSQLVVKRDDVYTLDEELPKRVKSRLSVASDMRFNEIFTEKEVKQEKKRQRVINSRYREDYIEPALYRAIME
Six1-Eya2 inh: Six1/Eya2 interaction inhibition; Q15475+O00167; AlphaScreen GST-Six1/His-Eya2 binding, biochemical; stronger effect = lower value; activity change, % (concentration not given with the values); actives 0.56% (n = 360,000); AID 651725; in the data active means activity change below about -65%; inconclusive means mostly about -30% to -63%; further: on the % scale 0 is the no-effect control and ±100 the full control effect
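AlphaScreen luminescence read after one hour at 37 °C in darkness. Pin-transferred compounds met GST-Six1 and His-Eya2 protein (5X stock 250 nM/500 nM) plus glutathione donor and Ni-chelate acceptor beads (5X, 50 ug/mL).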
CtBP-E1A blk: CtBP/E1A binding inhibition. AlphaScreen GST-E1A/His-CtBP binding, 1536-well; stronger effect = lower value. AID 651724. activity change, % (test concentration not listed). actives 0.49% (n = 340,000); in the data active means activity change below about -65%; inconclusive means mostly about -30% to -63%; further: on the % scale 0 is the no-effect control and ±100 the full control effect
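Protein mix (5X: 125 nM each GST-E1A, His-CtBP) was incubated with pinned compound 2 h at 37 deg C in dark, in 50 mM Tris pH 8.0 buffer with 300 mM NaCl. Glutathione donor and nickel acceptor beads followed; AlphaScreen signal read after 1 h.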
Active calls of the source: *; ? = inconclusive; nt = no result given; [ ] = dose if it differs, or a comment. Unless noted, the call rests on the fitted dose curve; in most records, active means well fitted inhibition curve with a large enough effect; inconclusive means small, poorly fitted or top-dose-only effect; inactive means no such curve, though single readings can be large or run the other way.

SMILES	HP1b binding inh	G9a block	BAZ2B inh	JMJD2A Tudor inh	Six1-Eya2 inh	CtBP-E1A blk
COc1ccccc1C(=O)NCC(=O)N1CCN(S(=O)(=O)c2ccc3c(c2)OCCO3)CC1	25.0%	6.6%	8.9%	0.3%	4.0	2.1
COc1ccc(NC2CCCN(C(=O)c3ccc4[nH]c(C)c(C)c4c3)C2)cc1 (centres undefined)	-14.1%	39.8µM*	44.7µM*	?	-15.9	-9.6
NC(=O)[C@@H]1CC2(CC(c3cccc(NC(=O)[C@H]4CCC(=O)N4)c3)=NO2)CN1C(=O)COc1ccc(Cl)cc1 (some centres undefined)	4.5%	?	79.4µM*	?	0.2	4.8
CC(C)Oc1ccc(C(=O)Nc2nnc3n2CCS3)cc1	29.1%[57 µM]	17.2%[59 µM]	-10.0%	-12.6%	nt	nt
Cc1ccc(S(=O)(=O)c2cn(Cc3ccccc3Cl)c3ccc(F)cc3c2=O)cc1	36.4%	6.1%[59 µM]	-3.3%	1.3%	nt	nt
O=C1C(Cl)=C(Nc2ccccc2)C(=O)c2ccccc21	-1.6%	?	?	-18.1%	-3.1	-8.6
CCOC(=O)c1sc2nc3c(SCC(=O)O)cc(C(=O)c4ccccc4O)cn3c(=O)c2c1C	?	31.6µM*	15.8µM*	10µM*	6.0	0.5
CC(OC(=O)c1ccc2c(c1)C(=O)N(Cc1ccncc1)C2=O)C(=O)Nc1cccc(Cl)c1Cl (centres undefined)	-5.1%	89.1µM*	-0.5%	-28.2%	-1.9	1.4
O=C(Nc1ccc([N+](=O)[O-])cc1)c1nc[nH]c1C(=O)NC1CCCCC1	19.6%	19.8%[59 µM]	50.1µM*	-21.4%	-3.1	-2.7
CN(O)/C=N/C(=S)Nc1ccc(Cl)cc1Cl	9.1%	3.55µM*	?	-22.0%	-1.2	10.8
Cn1c(Cc2ccccc2)nnc1SCC(=O)c1cccs1	43.7%	50.1µM*	0.5%	-1.9%	22.6	7.1
Oc1c(Br)cc(Br)cc1/C=N/c1nc2c(s1)CCCC2	-28.8%	nt	nt	-32.9%	-3.4	-1.4
Cc1ccccc1NC(=S)N/N=C/c1ccc(O)cc1O	?	3.0%[12.7 µM]	8.91µM*	56.2µM*	-89.0*	-97.4*
N#C/C(=N\Nc1ccc(S(=O)(=O)N2CCOCC2)cc1)C(N)=S	?	0.562µM*	?	?	-1.1	-11.0
COc1ccc(-c2nn(-c3ccccc3)cc2/C=N/Nc2cccc(C(=O)O)c2)cc1	16.5%	22.4µM*	-37.3%	?	-8.1	2.4
CC(=O)Oc1c(C(C)C)cc(N(C(C)=O)c2ccccc2)cc1C(C)C	2.8%	nt	nt	-10.5%	-11.5	3.0
CSc1nc(N)n2nc(C)cc2n1	nt	nt	nt	nt	-89.3*	-92.1*
Cc1cc(C(=O)Nc2ccc(N3CCCC3)c(Cl)c2)ccc1[N+](=O)[O-]	?	-7.3%[59 µM]	28.2µM*	25.1µM*	?	?
COCCNC(=O)C1(C)Cc2c(-c3ccc(N(C)C)cc3)ccnc2O1 (centres undefined)	nt	nt	nt	nt	-5.1	5.2
COc1ccc(Cl)cc1CC1(C)C(=O)Nc2ccc(S(=O)(=O)NC3CCCCC3)cc21 (centres undefined)	nt	nt	nt	nt	-2.0	-2.8
CCc1ccc2c(c1)N(C[C@H](C)CN(C)C)c1ccccc1S2	nt	17.8µM*	nt	nt	nt	nt
CCc1ccccc1NC(=O)Cn1nc(N2CCN(c3ccccc3OC)CC2)ccc1=O	16.4%	-6.8%[59 µM]	-22.7%	-24.4%	nt	nt
Nc1cccc(Nc2ccccc2)c1	1.3%	nt	?	-11.7%	1.2	-2.3
O=C(NNc1nc2c(F)cccc2s1)c1cc(=O)c2ccccc2o1	18.6%	35.5µM*	-38.1%	-31.9%	-16.8	-6.1
CCOC(=O)CSc1cc(-c2ccccc2)nc2ncnn12	48.9%	?	?	2.1%	4.0	-1.0
SMILES	HP1b binding inh	G9a block	BAZ2B inh	JMJD2A Tudor inh	Six1-Eya2 inh	CtBP-E1A blk
NC(=O)C1CCN(c2nc(-c3ccccc3F)cs2)CC1	11.9%	1.3%[12.7 µM]	?	-30.0%	nt	nt
O=S(=O)(Nc1ccncc1)c1ccccc1	47.2%	50.1µM*	?	11.8%[57.1 µM]	-0.7	-0.8
Cc1ccc(C(=O)N2CCCC(Nc3ccc(C(C)C)cc3)C2)cn1 (centres undefined)	47.1%	39.8µM*	-19.0%	-17.1%	-0.7	-0.9
CCCCn1c(N)c(N(CC(C)C)C(=O)Cc2ccc3c(c2)OCCO3)c(=O)[nH]c1=O	26.2%	50.1µM*	-3.8%	-9.5%	-1.2	-0.4
Cc1ccc(CN(C(=O)Cn2nnc3ccccc32)C(C(=O)NCc2ccco2)c2ccc(C)o2)cc1 (centres undefined)	32.7%	-3.7%[59 µM]	-3.6%	-9.7%	-11.3	-1.6
CCc1ccccc1NC(=O)CSc1ncc(S(=O)(=O)c2ccc(C(C)C)cc2)c(N)n1	17.7%	-6.6%[59 µM]	2.7%	20µM*	nt	nt
CSCCC(C(=O)Nc1c(C)cccc1C)n1c(-c2ccc(C(F)(F)F)cc2)nc2ccccc21 (centres undefined)	nt	nt	nt	nt	10.6	-14.8
CCc1nnc(SCc2cc(C)ccc2C)c2cc3sc(C)cc3n12	44.3%	10µM*	2.0%	2.6%	nt	nt
Cc1nn(-c2ccccc2)c(C)c1/C=N\NS(=O)(=O)c1ccc(Cl)cc1	25.8%	3.16µM*	-6.2%	-31.3%	-7.9	-0.9
COc1ccc(N2CCN(S(=O)(=O)c3cccc4nsnc34)CC2)cc1	-37.4%	-10.9%[12.7 µM]	?	56.2µM*	-30.0	-4.3
C=CCn1c(N/N=C/c2ccc(O)cc2)nc2ccccc2c1=O	5.1%	0.6%	-3.6%	-29.8%	-2.4	-2.4
Cc1nn(C)c(C)c1CN(C)C(=O)CCCC(=O)O	0.6%	2.3%[59 µM]	6.2%	50.1µM*	9.0	11.5
COc1cccc(-c2nc(CS(=O)CC(=O)NCc3ccc4c(c3)OCO4)c(C)o2)c1 (centres undefined)	15.2%	50.1µM*	-29.3%	-23.8%	-1.4	7.3
CCn1c(SCC(=O)NNC(=O)c2ccc(OC)cc2)nnc1C1CC1	5.1%	18.6%	10.2%	?	-3.9	0.4
COc1ccc(NC2CCCN(C(=O)c3ccccc3C(F)(F)F)C2)cc1 (centres undefined)	-16.5%	39.8µM*	?	-21.4%	-6.1	-1.6
Cc1cccc(NC(=O)c2ccc(N3CCCCC3)c([N+](=O)[O-])c2)n1	?	?	11.2µM*	?	?	?
CC(=O)NC(CC(=O)N(C)Cc1cccc(Cl)c1Cl)c1ccccc1 (centres undefined)	26.9%	-0.5%[59 µM]	-7.8%	-12.4%	0.0	0.0
Cc1ccc2nsnc2c1NC(=O)c1ccc([N+](=O)[O-])o1	1.6%	-12.1%[59 µM]	0.2%	-13.1%	-0.4	0.0
O=C(CN1CCCC1)Nc1ccccc1Sc1ccc(Cl)cc1	43.6%	0.0%[59 µM]	15.4%	-1.4%	-14.4	-12.6
CN(C)S(=O)(=O)c1cccc(NC(=O)c2ccc(COc3ccccc3)cc2)c1	67.8%	11.7%	-16.6%	-15.9%	-5.4	0.3
